Hits are enriched below; roughly 4.2% of the tested compounds scored in any of these assays.
tim10-1 inh – inhibits growth of tim10-1 mutant yeast; AID 463190; inhibition, % at 20 µM; S. cerevisiae tim10-1 ts strain growth, BacTiter-Glo, 24 h; 330,000 compounds, 2.2% hits;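 active = inhibition of at least 40%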;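 note: mutant grown at 25 °C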
V-ATPase pHluor – alters yeast V-ATPase proton transport | S. cerevisiae, pHLuorin cytosolic pH fluorescence | response, % at 10 µM | 350,000 compounds, 0.37% hits | AID 504577; in the data active = response mostly above about 7.3%, no sharp cut-off; inactive = mostly below about 5.4%; note: actives read high
TIM10 inh – TIM10 yeast growth inhibition | S. cerevisiae TIM10 strain growth, BacTiter-Glo luminescence, 24 h | inhibition, % at 10 µM | 330,000 compounds, 1.4% hits;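 active = inhibition of 40% or more at the single tested concentration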;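 note: wild-type TIM10 isogenic control strain grown at permissive 25 °C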
NALP1 yeast inh – NALP1 inhibition; S. cerevisiae NALP1/ASC/caspase-1 growth, X-gal OD620, 72 h; inhibition, % at 10 µM; 280,000 compounds, 0.61% hits; AID 2071; in the data active = inhibition mostly above about 24%, no sharp cut-off; inactive = mostly below about 32%
tim23-1 inh – tim23-1 yeast growth inhibition; S. cerevisiae tim23-1 growth, BacTiter-Glo luminescence, 24 h; inhibition, % at 20 µM; 330,000 compounds, 1.3% hits; AID 463212;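 active = growth inhibition of the mutant yeast at or above 50%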;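 note: temperature-sensitive mutant grown at 25 °C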
NLRP3 yeast inh – NALP3 inhibition in yeast | Yeast reconstituted NLRP3/ASC/caspase-1, beta-gal luminescence, 24 h | inhibition, % at 10 µM | 330,000 compounds, 0.39% hits;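 active = inhibition of 50% or more; inactive = inhibition below 50%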
tim10-1 conf – tim10-1 yeast growth inhibition, confirmed; 7,400 compounds, 56% hits; S. cerevisiae tim10-1 ts strain growth, BacTiter-Glo, 24 h; AID 463213; inhibition, % at 20 µM; shares compounds with tim10-1 inh;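 active = inhibition of yeast growth at or above a set limit in either of two repeat tests at 20 µM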;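 note: tim10-1 mutant grown at permissive 25 °C to find synthetic lethal compounds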
TIM10 conf – TIM10 yeast growth inhibition, confirmed | inhibition, % at 10 µM | AID 463215 | shares compounds with TIM10 inh | S. cerevisiae tim10 strain growth, BacTiter-Glo luminescence, 24 h | 4,600 compounds, 63% hits;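 active = inhibition of yeast growth at or above a set limit in either of two replicates at 10 µM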; note: this counterscreen used the strain with wild-type TIM10
tim23-1 confirm – tim23-1 yeast growth inhibition, confirmed; shares compounds with tim23-1 inh; S. cerevisiae tim23-1 growth, BacTiter-Glo luminescence, 24 h; inhibition, % at 20 µM; 4,400 compounds, 83% hits;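 active = inhibition above about 39% in either of two replicate wells at 20 µM, limit read from the data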;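 note: temperature-sensitive tim23-1 mutant grown at 25 °C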
Numbers stand for hits; - = inactive; . = no result given.

SMILES	tim10-1 inh	V-ATPase pHluor	TIM10 inh	NALP1 yeast inh	tim23-1 inh	NLRP3 yeast inh	tim10-1 conf	TIM10 conf	others
CN(c1ccc(O)cc1)c1nc(-c2cccs2)cs1	49	-	64	-	72	-	44	57	tim23-1 confirm=52
COc1ccc(N2Cc3ccccc3/C2=N\C(=O)Nc2ccccc2)cc1	-	-	-	-	-	-	.	.
COc1ccc(CN(C)C(=S)Nc2ccc(OC(F)F)cc2)cc1	-	-	-	-	-	-	.	.
Cc1cccc(C)c1NC(=O)c1ccc([N+](=O)[O-])s1	66	-	59	-	-	-	54	53
COc1cc(/C=C2\SC(=S)N(Nc3ncc(C(F)(F)F)cc3Cl)C2=O)ccc1O	47.5	-	50.6	-	-	-	-	41.5
CCOC(=O)c1c(C)oc2ccc(O)c(CN(C)C)c12	-	-	-	-	-	-	.	.
CC(Oc1cccc(Cl)c1)C(=O)NCc1ccc(S(N)(=O)=O)cc1 (centres undefined)	-	-	-	-	-	-	.	.
CCOc1ccc2cc(/C=C/C(=O)c3ccco3)c(Cl)nc2c1	48.8	-	41.6	-	-	-	36.0	-
CCCCCCCCC/C(=N\O)c1ccccn1	48	-	72	-	65	-	-	-	tim23-1 confirm=70
O=c1c(Cl)c(NCc2ccc(F)cc2)cnn1C12CC3CC(CC(C3)C1)C2	47	-	52	-	-	-	38	-
COc1ccc(/C(N)=N/OC(=O)CC2CCCCC2)cc1	58.9	-	65.6	-	57.1	-	63.8	38.0	tim23-1 confirm=53.5
O=[N+]([O-])c1cccc(-c2csc(Nc3ccccc3)n2)c1	50	-	64	-	86	-	59	66	tim23-1 confirm=67
COc1cccc(C=O)c1OCCCOc1cccc2cccnc12	45.0	-	40.8	29.4	65.2	-	33.0	34.4	tim23-1 confirm=55.0
CN1/C(=C\C(=O)Nc2ccc(F)cc2)C(C)(C)c2ccccc21	45	-	48	-	68	-	49	-	tim23-1 confirm=72
O=C(/C=C/c1ccco1)NC(=S)Nc1ccccc1N1CCOCC1	50	-	43	-	55	-	-	51	tim23-1 confirm=48
Cc1cc(-c2onc(C)c2C(=O)Oc2ccc(Cl)cc2)no1	-	-	-	-	-	-	.	.
CCNC(=O)/C(=C\c1ccccc1)NC(=O)/C=C/c1ccccc1	-	-	-	-	-	-	.	.
N#C/C(=C\c1cn[nH]c1-c1ccc(Cl)cc1)C(=O)NC1CC1	-	-	-	-	-	-	.	.
CC(C)(C)c1nnc(NS(C)(=O)=O)s1	-	-	-	.	-	-	.	.
Cc1ccc(C(=O)CSC2=C(C#N)C(c3ccco3)C3=C(CC(C)(C)CC3=O)N2)cc1 (centres undefined)	-	-	-	-	-	-	.	.
COc1ccc(C(=O)O/N=C(\N)c2ccccc2)cc1	70.7	-	57.5	-	79.8	-	68.0	56.4	tim23-1 confirm=78.8
C/C(=N\NC(=S)NC1CCCCC1)c1cccs1	41	-	58	-	53	-	-	36	tim23-1 confirm=49
COc1cc(CCC(=O)OCc2nnc(-c3ccccc3)o2)cc(OC)c1OC	-	-	-	-	-	-	.	.
Cc1ccc(C(=O)NC(=S)NNC(=O)c2ccccc2[N+](=O)[O-])cc1	47	-	47	-	61	-	42	61	tim23-1 confirm=49
CCC(CC)NC(=O)CN1CCN(S(=O)(=O)c2ccc(Br)s2)CC1	-	-	-	.	-	-	.	.
O=C(Oc1c(Cl)cc(Cl)c2cccnc12)c1cccc([N+](=O)[O-])c1	51	-	50	-	63	-	-	-	tim23-1 confirm=73
O=C(/C=C/c1c(Cl)cccc1Cl)n1cccn1	56	-	41	-	60	-	57	55	tim23-1 confirm=85
CC(=O)Nc1cccc(-c2nnc(-c3ccccc3)o2)c1	-	-	-	-	-	-	.	.
COc1ccc(C2Nc3ccccc3C(=O)N2NS(C)(=O)=O)cc1 (centres undefined)	-	-	-	-	-	-	.	.
O=C(N/N=C/c1cc(Cl)ccc1O)c1ccccc1Br	42	-	54	-	65	-	-	32	tim23-1 confirm=59
